Results published in PubChem BioAssay AID493087 (The Scripps Research Institute Molecular Screening Center, 2011).
The campaign covered roughly 340,000 compounds. About 240 (0.071%) were called active.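 The calls were made as follows: active = activation above the mean of all tested compounds plus 3 SD, set per screening campaign (cut at about 17% in these data); inactive = the rest.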 The sample as a whole holds a higher share of actives than the screen did.

target: Insulin-degrading enzyme (Homo sapiens) (UniProt P14735); experiment: human IDE activators in live cells, primary screen, fluorescence polarization, HEK cells, FAbeta-B substrate (AID 493087); conditions: FAbeta-B cleavage, at 5.96 µM, hits give high values, 0% vehicle, 100% cell-free pure enzyme wells
Sequence (P14735 whole entry, looked up): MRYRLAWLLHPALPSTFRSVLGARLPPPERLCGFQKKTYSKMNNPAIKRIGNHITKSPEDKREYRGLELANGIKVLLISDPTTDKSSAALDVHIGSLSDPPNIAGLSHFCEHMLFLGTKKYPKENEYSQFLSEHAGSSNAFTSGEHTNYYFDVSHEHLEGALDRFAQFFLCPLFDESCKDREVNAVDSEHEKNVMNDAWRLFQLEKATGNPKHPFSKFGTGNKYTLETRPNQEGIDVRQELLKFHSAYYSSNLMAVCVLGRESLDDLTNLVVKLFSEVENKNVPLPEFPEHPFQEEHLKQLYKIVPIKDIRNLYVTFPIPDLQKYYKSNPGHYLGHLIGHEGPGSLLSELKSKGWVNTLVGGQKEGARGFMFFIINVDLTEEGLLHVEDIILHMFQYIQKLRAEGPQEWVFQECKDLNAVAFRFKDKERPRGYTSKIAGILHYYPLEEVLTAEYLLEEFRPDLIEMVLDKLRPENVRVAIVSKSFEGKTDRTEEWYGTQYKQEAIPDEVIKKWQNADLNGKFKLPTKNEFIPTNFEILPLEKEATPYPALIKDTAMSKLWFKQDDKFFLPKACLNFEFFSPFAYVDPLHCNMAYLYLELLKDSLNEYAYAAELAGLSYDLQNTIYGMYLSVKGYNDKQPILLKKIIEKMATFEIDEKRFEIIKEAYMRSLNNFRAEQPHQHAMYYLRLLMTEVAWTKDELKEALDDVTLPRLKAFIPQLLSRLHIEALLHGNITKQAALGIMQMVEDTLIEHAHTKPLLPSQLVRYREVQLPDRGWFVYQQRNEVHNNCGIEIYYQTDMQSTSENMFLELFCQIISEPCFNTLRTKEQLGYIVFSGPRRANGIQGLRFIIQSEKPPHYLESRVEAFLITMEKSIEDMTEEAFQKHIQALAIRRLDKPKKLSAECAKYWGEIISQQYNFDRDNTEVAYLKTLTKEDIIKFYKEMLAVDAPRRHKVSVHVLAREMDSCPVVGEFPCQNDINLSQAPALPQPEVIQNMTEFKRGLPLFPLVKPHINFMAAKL

activation, inactive:
Cc1ccc(S(=O)(=O)N(C)C)cc1NC(=O)CN1c2cccc3cccc(c23)S1(=O)=O -4.07%
CCOC(=O)C1CCN(S(=O)(=O)c2ccc3c(c2)N(C)C(=O)CC(=O)N3C)CC1 4.32%
O=C1OCC2=C1C(c1ccccc1)CC(=O)N2c1cccc(F)c1 (centres undefined) 2.91%
CN(Cc1cccs1)C(=O)CN1C(=O)c2ccccc2S1(=O)=O 0.93%
CC(C)C(NC(=O)c1c(F)cccc1F)C(=O)NNC(=O)c1ccccc1 (centres undefined) 5.51%
Cc1cc2oc(C(=O)Nc3c(C)n(C)n(-c4ccccc4)c3=O)c(C)c2cc1Cl 1.29%
CCOC(=O)C1CCCN(S(=O)(=O)c2ccc3c(c2)C(C)(C)C(=O)N3C)C1 (centres undefined) 4.3%
Cn1c2c(c(=O)n(C)c1=O)[C@@H]1c3c(ccc4ccccc34)OC[C@@H]1CO2 9.31%
Cc1cc(C)cc(NC(=O)NC2CCCCCCC2)c1 0.99%
O=S(=O)(/C=C/c1ccccc1)NCCc1ccccn1 2.29%
O=C1CCC[C@@H]2CC(N3CCCCC3)C[C@@H]3CCN1[C@H]23 (some centres undefined) 3.58%
O=C(C1Cc2ccccc2CN1C(=O)c1ccco1)N1CCN(c2ccccc2)CC1 (centres undefined) 4.46%
Cn1c(N)c(C(=O)COC(=O)/C=C/c2cccc(C(F)(F)F)c2)c(=O)n(C)c1=O 4.24%
O=C(COC(=O)c1ccncc1)Nc1ccc2c(c1)OCO2 3.58%
CC1CCN(C(=O)C2CCN(S(=O)(=O)N3CCC4(CC3)OCCO4)CC2)CC1 0.48%
COC(=O)[C@]1(S(=O)(=O)c2ccccc2)C[C@@H]2ON=C(c3ccc(OC)cc3)[C@@H]2C1 -5.33%
C#CCOCCOCCOCCNc1nc(N2CCN(C(=O)Cn3cc(CCO)nn3)CC2)nc(N2CCN(C(=O)Cn3cc(CCCN=C(N)N)nn3)CC2)n1 -2.84%
Cn1c(=O)c2cc(S(=O)(=O)NCCC(=O)Nc3ccc(F)cc3F)ccc2n(C)c1=O 5.29%
C=CCOC(=O)C1=C[C@H](c2ccc(Br)cc2)C[C@H](OCCCCO)O1 -1.17%
COc1ccc(C2NC(=O)c3ccccc3N2)cc1 (centres undefined) 3.47%
S=C1Nc2cc(Cl)ccc2Sc2ccccc21 0.11%
Cc1ccc(COc2ccc(C(=O)NN)cc2)cc1 -2.7%
O=c1c([N+](=O)[O-])cccn1Cc1ccc(F)cc1Cl -1.28%
COc1ccc(Cn2cc(CN3CCS(=O)(=O)N(Cc4ccc(-c5cccc(Cl)c5)cc4)C(C)C3=O)nn2)cc1 (centres undefined) 1.16%
N#Cc1ccccc1NC(=O)COc1c(Br)cc(Br)c2cccnc12 -2.72%
CCc1nccn1S(=O)(=O)c1cccc([N+](=O)[O-])c1 6.7%
CNC(=O)NC(=O)C(OC(=O)c1cccc(S(=O)(=O)N2CCCCC2)c1)c1ccccc1 (centres undefined) -3.23%
O=C(Nc1ccccc1C(=O)N1CCCCC1)c1ccco1 7.42%
CCOC(=O)CSc1nnc(CNC(=O)c2cccs2)n1-c1cc(OC)ccc1OC 0.94%
C#CCOCCOCCOCCNc1nc(N2CCN(C(=O)[C@H](CCCCN)n3cc(CCC(=O)O)nn3)CC2)nc(N2CCN(C(=O)[C@H](CCCCN)n3cc(CC(C)O)nn3)CC2)n1 (some centres undefined) -4.23%
COc1ccccc1/C=C/C1=NC(=C\N(C)C)/C(=O)O1 -5.01%
CC1=C/C(=N\OS(=O)(=O)c2ccccc2)C=CC1=O -10.8%
Cn1c2ccccc2c2cc(/C=C(\NC(=O)c3ccccc3)C(=O)NCC(=O)O)ccc21 -43.6%
Cc1cccc(CCNC(=O)Cn2ncc3c([nH]c4ccc(C)cc43)c2=O)c1 4.1%
CC(C)(C)C1C/C(=C/c2ccco2)C(=O)/C(=C/c2ccco2)C1 (centres undefined) -0.63%
COCCNC(=O)COc1ccccc1C 3.83%
Cc1noc(C)c1C(=O)OC(C)C(=O)Nc1ccc2c(c1)OCO2 (centres undefined) 0.42%
CN(C(=O)CSc1nnc(C2CC2)n1C)C1CCCc2ccccc21 (centres undefined) 0.43%
O=C1/C(=C\c2ccc(O)cc2)CCC1CNc1ccc(Cl)cc1 (centres undefined) -1.61%
Cc1ccc(Cl)cc1NC(=O)CN1CCN(S(=O)(=O)N2CCOCC2)CC1 3.41%
CC1CCN(C(=O)CCNC(=O)c2ccccc2)CC1 4.37%
CSc1nnnn1-c1c(C)cc(C)cc1C -3%
CCOC(=O)c1cccc(NC(=O)CN2C(=O)C3CC=CCC3C2=O)c1 (centres undefined) 1.23%
CCCCSCCCNC(=O)C1CCC(CNS(=O)(=O)c2ccc(NC(C)=O)cc2)CC1 (centres undefined) -0.18%
COc1cc(Cl)cc(C2NC(=O)NC(C)=C2C(=O)NCc2ccccc2)c1O (centres undefined) -1.41%
Cc1ccccc1OC(=O)Cn1c(C(F)(F)F)nc2ccccc21 3.41%
CCOCc1c(C(=O)N2CCN(Cc3ccc(Br)s3)CC2)oc2ccccc12 7.28%
CN(C)S(=O)(=O)c1ccc(N2CCCC2=O)c([N+](=O)[O-])c1 5.59%
CC(C#N)(NC(=O)CN1CCN(S(=O)(=O)c2cc(C(F)(F)F)ccc2Cl)CC1)C1CC1 (centres undefined) 5.5%
CCOC(=O)C1(CCOc2ccccc2)CCN(Cc2cc(OC)c(O)cc2Cl)CC1 2.9%
O=S(=O)(c1ccc2ccccc2c1)N1CCN(S(=O)(=O)N2CCOCC2)CC1 -4.09%
Cc1cccc(C(=O)NC(=S)N2CCN(c3ccc([N+](=O)[O-])cc3)CC2)c1 7.97%
COc1ccc(N2CCN(C(=O)c3ccc(N4CCCCS4(=O)=O)cc3)CC2)cc1 1.3%
Fc1cccc(CSc2nnc3ccc(-c4ccncc4)nn23)c1 11%
Cc1ccc(CNC(=O)CCCNC(=O)c2ccc(Cl)cc2)n1C 5.76%
Cc1ccc(CC(=O)N(C)CC(=O)N(CC(C)C)c2c(N)n(CC(C)C)c(=O)[nH]c2=O)cc1C -3.16%
CN(C)C(=O)c1cc(Br)ccc1Cl 7.04%
COc1ccc(-c2csc3ncnc(Oc4ccc5c(C)cc(=O)oc5c4)c23)cc1 -0.97%
Cc1ccccc1CSCCNC(=O)c1ccc(N(C)S(=O)(=O)c2ccccc2)cc1 1.48%
O=S(=O)(Nc1ccc2ccccc2c1)N1CCCCC1 1.85%
NS(=O)(=O)c1ccc(NC(=O)COC(=O)c2c3c(nc4ccccc24)/C(=C\c2ccc4c(c2)OCO4)CCC3)cc1 1.16%
CCCC[C@@H]1CN=C(N)N1CCc1cc(C(F)(F)F)cc(C(F)(F)F)c1 5.76%
COCCN(C(=S)Nc1cccc(Cl)c1C)C(C)c1ccco1 (centres undefined) 1.29%
CCN1CCN(c2cc3nc(C)n(Cc4ccccc4)c(=O)c3cc2NC(=O)c2ccccc2F)CC1 2.61%
CCOC(=O)C1CCCN(C(=O)c2ccc(CS(=O)(=O)c3ccc(Br)cc3)o2)C1 (centres undefined) -1.91%
C#CCOCCOCCOCCNc1nc(N2CCN(C(=O)[C@H](CCC(=O)O)n3cc(CN)nn3)CC2)nc(N2CCN(C(=O)[C@H](CCC(=O)O)n3cc(CN)nn3)CC2)n1 1.77%
CCCN(CC(=O)Nc1ccc(C(N)=O)cc1)CC(=O)Nc1ccccc1C 0.5%
COc1ccc(C2C(C#N)=C(N)Oc3n[nH]c(C)c32)cc1CN1CCN(c2ccc(F)cc2)CC1 (centres undefined) -3.14%
C#CCOCCOCCOCCNc1nc(N2CCOCC2)nc(N2CCN(C(=O)[C@H](Cc3ccc(O)cc3)n3cc(CCO)nn3)CC2)n1 -1.07%
CC(=O)N1CCCc2cc(S(=O)(=O)N3CCCC(C(=O)N4CCN(c5cccc(Cl)c5)CC4)C3)ccc21 (centres undefined) 1.25%
CC(C)[C@@H](C(=O)OCC(=O)c1ccc2c(c1)NC(=O)CO2)N1C(=O)c2ccccc2C1=O 6.47%
COc1ccc(S(=O)(=O)N2CCN(c3cnccn3)CC2)cc1 0.13%

activation, active:
NC(=O)c1ccc(NC(=O)COC(=O)c2c3c(nc4ccccc24)/C(=C\c2ccc4c(c2)OCO4)CCC3)cc1 39.3%
CCCCCCCCCCOC(=O)Cn1c(COc2ccc(C)cc2)[n+](C)c2ccccc21 21.7%
COc1cccc2sc(N(CCCN(C)C)C(=O)C(c3ccccc3)c3ccccc3)nc12 31%
Oc1ccc2ccc3cccc[n+]3c2c1 26.2%
C#CCOCCOCCOCCNc1nc(N2CCN(C(=O)CCCCCCCCCCNC(=O)[C@H](CCCCN)n3cc(C)nn3)CC2)nc(N2CCN(C(=O)CCCCCCCCCCNC(=O)[C@H](CO)n3cc(CCCSC)nn3)CC2)n1 29.3%
C#CCOCCOCCOCCNc1nc(N2CCN(C(=O)CCCCCCCCCCNC(=O)Cn3cc(CCCCCN)nn3)CC2)nc(N2CCN(C(=O)CCCCCCCCCCNC(=O)[C@H](CO)n3cc(CCCSC)nn3)CC2)n1 32.6%
CCOC(=O)/C=C/CN(C(=O)OC(C)(C)C)S(=O)(=O)N1CC=CC1 34.8%
